Sampled rows, rich in hits. Any-hit rate of the full collection: about 1.3%.
NCOA3 inh = SRC3 coactivator transcriptional activity inhibitors, primary screen, cell-based, luminescence; 0.17% of 360,000 active; HEK293 GAL4-SRC3 luciferase reporter; Nuclear receptor coactivator 3 (Homo sapiens), Q9Y6Q9; AID 588352, 2011; inhibition, % at 3.6 µM;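 active = inhibition above a per-campaign cutoff, the mean of all compounds plus 3 SD, cut at about 60% in these data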;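 also: higher means less SRC3-driven luciferase light from the GAL4 reporter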
Target sequence (Q9Y6Q9 whole entry, looked up, the tested form may be a part): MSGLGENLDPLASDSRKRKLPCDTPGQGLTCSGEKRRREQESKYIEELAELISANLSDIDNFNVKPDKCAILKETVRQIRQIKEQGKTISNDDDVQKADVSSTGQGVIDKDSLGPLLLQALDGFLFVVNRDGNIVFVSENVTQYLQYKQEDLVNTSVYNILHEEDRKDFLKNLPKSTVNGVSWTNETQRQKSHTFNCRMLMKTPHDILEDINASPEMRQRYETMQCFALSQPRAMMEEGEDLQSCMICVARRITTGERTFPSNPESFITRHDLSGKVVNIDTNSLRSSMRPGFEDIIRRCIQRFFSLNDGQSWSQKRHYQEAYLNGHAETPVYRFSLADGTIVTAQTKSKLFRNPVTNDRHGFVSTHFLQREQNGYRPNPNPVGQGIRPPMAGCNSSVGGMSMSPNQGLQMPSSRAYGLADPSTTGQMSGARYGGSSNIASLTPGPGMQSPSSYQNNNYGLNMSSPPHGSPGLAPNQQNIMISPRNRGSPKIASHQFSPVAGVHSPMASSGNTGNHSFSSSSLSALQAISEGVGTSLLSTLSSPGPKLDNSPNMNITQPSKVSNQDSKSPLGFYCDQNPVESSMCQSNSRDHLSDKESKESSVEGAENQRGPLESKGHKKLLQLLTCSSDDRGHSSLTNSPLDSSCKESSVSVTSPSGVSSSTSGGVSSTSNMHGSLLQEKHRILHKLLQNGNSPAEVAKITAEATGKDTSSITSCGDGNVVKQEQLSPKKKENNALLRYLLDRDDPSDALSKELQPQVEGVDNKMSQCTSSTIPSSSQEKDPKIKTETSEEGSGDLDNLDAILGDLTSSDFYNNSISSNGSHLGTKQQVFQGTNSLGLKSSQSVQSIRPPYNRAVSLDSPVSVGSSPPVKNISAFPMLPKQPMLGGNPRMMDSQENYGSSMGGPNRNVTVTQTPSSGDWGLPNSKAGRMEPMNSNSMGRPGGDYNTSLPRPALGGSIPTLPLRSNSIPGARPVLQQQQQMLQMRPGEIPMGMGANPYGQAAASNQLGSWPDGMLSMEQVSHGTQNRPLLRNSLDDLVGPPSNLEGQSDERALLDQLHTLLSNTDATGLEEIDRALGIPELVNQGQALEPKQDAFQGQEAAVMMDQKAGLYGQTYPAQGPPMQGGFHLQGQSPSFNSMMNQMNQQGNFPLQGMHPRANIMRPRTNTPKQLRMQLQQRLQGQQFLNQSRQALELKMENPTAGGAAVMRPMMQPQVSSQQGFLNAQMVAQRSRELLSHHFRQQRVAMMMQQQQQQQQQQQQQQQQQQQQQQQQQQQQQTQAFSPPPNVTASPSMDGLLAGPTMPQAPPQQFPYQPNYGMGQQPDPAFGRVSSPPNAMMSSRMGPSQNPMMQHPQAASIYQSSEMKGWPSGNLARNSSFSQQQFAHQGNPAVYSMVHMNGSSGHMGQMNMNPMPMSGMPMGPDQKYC
NR5A2 inv ag = LRH-1 (NR5A2) inverse agonists, primary screen, cell-based, luminescence, HEK293T, StAR-luciferase reporter; LRH-1 transfected, 24 h; inhibition, % at 3.6 µM; 0.13% of 360,000 active; AID 602396, 2012;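 active = inhibition above the mean inhibition of all tested compounds plus 3 SD, cut at about 73% in these data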
Gli-Sufu block = Gli-Sufu pathway antagonists, primary screen, luciferase luminescence, Sufu-KO-LIGHT cells, uHTS; Sufu-KO-LIGHT fibroblasts, Gli luciferase reporter luminescence; inhibition, % at 5 µM; 0.74% of 340,000 active; AID 588413, 2011;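 active = inhibition above about 55%, limit read from the data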
COUP-TFII inh = NR2F2 transcriptional activity inhibitors, primary screen, cell-based, luciferase reporter, HEK293T, luminescence | HEK293T NGFI-A luciferase reporter | inhibition, % at 8.6 µM | COUP transcription factor 2 (Homo sapiens), P24468 | 0.7% of 370,000 active;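 active = inhibition above a per-plate cutoff, mean inhibition of test wells between control levels plus 3 SD, cut at about 38% in these data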;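 also: cells cotransfected with COUP-TFII expression vector driving the NGFI-A reporter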
SRC2 inh = inhibition of GAL4-SRC2 driven luciferase reporter, primary screen, SRC2 inhibitor project, cell-based, luminescence | Nuclear receptor coactivator 2 (Homo sapiens), Q15596 | 0.17% of 370,000 active | inhibition, % at 9 µM | HEK293 GAL4-SRC2 luciferase reporter | AID 651957, 2012;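 active = inhibition above the mean inhibition of all tested compounds plus 3 SD, set per campaign, cut at about 52% in these data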
NCOA1 inh = SRC1 coactivator transcriptional activity inhibitors, primary screen, cell-based, luminescence; Nuclear receptor coactivator 1 (Homo sapiens), Q15788; AID 588354, 2011; HEK293 GAL4-SRC1 luciferase reporter; inhibition, % at 3.6 µM; 0.12% of 360,000 active;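 active = inhibition above the campaign mean plus 3 SD, with each screening campaign given its own cutoff, cut at about 60% in these data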
Gli antag conf = Gli-SUFU pathway antagonists, confirmation, single concentration, luciferase luminescence, Sufu-KO-LIGHT cells | Gli luciferase reporter | AID 602428, 2012 | inhibition, % at 5 µM | shares compounds with Gli-Sufu block | 40% of 2,500 active;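 active = mean inhibition at 5 µM reaching about 45%, limit read from the data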
Gli cytotox = cytotoxicity in Sufu-KO-LIGHT cells, confirmation, cytotoxicity control for Gli-SUFU antagonist project, cell-based, ATP luminescence, single concentration | shares compounds with Gli-Sufu block | cytotoxicity, % at 5 µM | 32% of 2,500 active;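 active = mean cytotoxicity at 5 µM above about 25%, limit read from the data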;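 also: cells exposed to compound overnight for roughly 16 to 18 hours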
Wnt3a counter = Wnt3a reporter signal inhibition, confirmation, counter-screen for Gli-SUFU antagonist project, Wnt-LIGHT cells, luminescence, single concentration. shares compounds with Gli-Sufu block. Wnt3a-driven luciferase reporter. inhibition, % at 6.25 µM. 20% of 2,500 active. AID 651995, 2013;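 active = mean inhibition above about 25%, limit read from the data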
VP16 Luc counter = Gal4-VP16 luciferase reporter inhibitors, counter-screen for COUP-TFII antagonist project, cell-based, luminescence, HEK293. shares compounds with COUP-TFII inh. inhibition, % at 8.5 µM. 25% of 2,500 active. AID 687007, 2013; in the data active = inhibition above about 13%
COUP-TFII conf = NR2F2 transcriptional activity inhibitors, confirmation, cell-based, luciferase reporter, HEK293, triplicate | shares compounds with COUP-TFII inh | inhibition, % at 8.5 µM | 45% of 2,500 active | HEK293 NGFI-A luciferase reporter, luminescence;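 active = mean inhibition over three repeats above a set limit taken from the earlier primary screen, cut at about 38% in these data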
Numbers stand for hits; . = inactive; / = not tested or not shown.

SMILES | NCOA3 inh | NR5A2 inv ag | Gli-Sufu block | COUP-TFII inh | SRC2 inh | NCOA1 inh | Gli antag conf | Gli cytotox | Wnt3a counter | VP16 Luc counter | COUP-TFII conf
C[C@H]1CCCN1c1ccc2c(c1)O[C@H]1CCN(C1)S2(=O)=O | / | / | / | . | . | / | / | / | / | / | /
Cc1cc(C)nc(/N=C(\N)Nc2ccc(-c3ccccc3)cc2)n1 | . | . | 67 | 56 | . | . | . | . | . | . | .
COc1ccccc1C(=O)NCCC(=O)NCC1CCCCC1 | . | . | . | . | . | . | / | / | / | / | /
CCOc1ccc(N(C)Cc2cc(=O)oc3ccc(OCC)cc23)cc1 | . | . | . | . | . | . | / | / | / | / | /
COc1ccc(C(CNC(=O)C(=O)Nc2ccc3c(c2)OCO3)N2CCN(C)CC2)cc1 (stereo not drawn) | . | . | . | . | . | . | / | / | / | / | /
CCN(C(=O)c1ccc(C(C)(C)C)cc1)c1nnc(Cn2nnc3ccccc32)s1 | . | . | 61 | 76 | . | . | 61 | 33 | 42 | 13 | 72
CCOC(=O)C1(CCc2ccccc2)CCN(Cc2cccc3nccnc23)CC1 | . | . | . | . | . | . | . | . | . | / | /
Cc1ccc(C#CC[N+]2(CC#Cc3ccc(C)cc3)CCCCC2)cc1 | . | . | 88 | 45 | . | . | 89 | 39 | . | 13 | .
CCN(CC)S(=O)(=O)c1ccc(Oc2ccc(S(=O)(=O)N(CC)CC)cc2)cc1 | . | . | 80 | 38 | . | . | 85 | 45 | 29 | . | .
Cc1cc(O)c(C(=O)/C=C/c2cccc([N+](=O)[O-])c2)c(=O)o1 | . | . | . | . | . | . | / | / | / | / | /
CC(C)c1ccccc1-n1c(SCC(=O)N2CCc3ccccc3C2)nc2ccccc2c1=O | . | . | . | . | . | . | / | / | / | / | /
Cc1ccc(-n2ncc(-c3n[nH]c(=S)o3)c2N)cc1C | . | . | / | . | . | . | / | / | / | / | /
CCc1c(C)nc2ncnn2c1NCCc1ccc(OC)cc1 | . | . | 62 | 58 | . | . | 61 | 39 | . | . | 52
CCOc1ccc2c(c1)s/c(=N\S(=O)(=O)c1ccc(OC)cc1)n2C(F)F | . | . | . | . | . | . | . | . | . | / | /
CCOC(=O)N1CCN(c2ncnc3c2[nH]c2ccc(F)cc23)CC1 | . | . | 76 | 64 | . | . | 75 | 27 | . | . | 40
O=C(CSc1nnnn1C1CC2CCC1C2)Nc1ccnc2ccccc12 (stereo not drawn) | . | . | 83 | 72 | . | . | 85 | 35 | . | . | 70
N=c1c2c(n(Cc3ccc(F)cc3)c3c1CCC3)CCCC2 | . | . | 66 | 39 | . | . | 69 | . | . | . | .
O=C(O)c1ccc(N/N=C/c2ccc3nccnc3c2)cc1 | 62 | . | 55 | 67 | 68 | . | 59 | 35 | 101 | 17 | 59
CCN(CC(=O)Nc1cc(Cl)ccc1C)C(=O)CSCc1c(C)noc1C | . | . | . | . | . | . | . | . | . | / | /
CCCCOc1ccc(C(=O)NCC(=O)NNC(=O)C2COc3ccccc3O2)cc1 (stereo not drawn) | . | . | . | . | . | . | / | / | / | / | /

High-throughput results from PubChem BioAssay.
